The values below come from PubChem BioAssay (NCI).

Experiment in all cases: NCI-60 one-dose screen, 48 h (100 = growth as untreated, 0 = no growth, -100 = all killed)
Conditions in all cases: 10 µM unless noted

Assay [1] has as its system NCI-H23 lung.
The test system of assay [2] is NCI-H226 lung.
Assay [3] relates to NCI-H322M lung.
For assay [4], the system named is HOP-62 NSCLC.
In assay [5] the test system is NCI-H460 lung.
The test system of assay [6] is HOP-92 NSCLC.
For assay [7], the system named is NCI-H522 lung.
Assay [8] has as its system A549/ATCC NSCLC.
Assay [9] has as its system 786-0 renal.
Assay [10] relates to COLO 205 colon.
For assay [11], the system named is DU-145 prostate.
In assay [12] the test system is K-562 leukemia.
Assay [13] relates to MALME-3M melanoma.
In assay [14] the test system is MDA-MB-231 breast.
The subject of assay [15] is RXF 393 renal.
Assay [16] has as its system SF-268 CNS.
For assay [17], the system named is SF-295 CNS.
Assay [18] deals with SF-539 CNS.
In assay [19] the test system is UACC-257 melanoma.
In assay [20] the test system is M14 melanoma.

Compounds without any hit were thinned out: in the full panel of roughly 83,000, 20% have a hit.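 The endpoint reported here, percent growth, reads 100 for growth as untreated, 0 for no net growth and -100 for all cells dead.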 Unmarked numbers belong to inactive results. The source made the active and inactive calls. The calls were made as follows: active = growth percent below 10; inactive = the rest.

In the case of `COc1cc(/C=C/C(=O)c2ccc(Oc3ncnc4ccccc34)cc2)cc(OC)c1OC`, the growth in [1] is 80.3%; in assay [2] it was 98.5%; in [3], 69.5%; in assay [4], 81.9%; in assay [5], 84.5%; in assay [6], 109%. The growth is 52.7% in assay [7]; 73.1% in [8]; 82.2% in assay [9]; 109% in assay [10]; 21.4% in [11]; 12.1% in [12]. Besides, the growth is 98.9% in assay [13]; 86.5% in assay [14]; 84.3% in [15]; 81.1% in assay [16]; 86.7% in [17]; 63.6% in assay [18]. Also, the growth in assay [19] was 93.3%; in assay [20], 73.8%.

For the molecule `CSc1nc(N)nc2c1ncn2C`, the growth was 95.8% in assay [1]; 102% in assay [2]; 104% in [3]; 84.6% in assay [4]; 104% in assay [5]; 64.5% in assay [6]. For the same molecule, the growth was 78% in assay [7]; 84.5% in [8]; 90% in [9]; 94.5% in assay [10]; 108% in assay [11]; 95% in [12]. Besides, the growth is 104% in assay [13]; 109% in assay [14]; 116% in [15]; 98.7% in [16]; 108% in [17]; 98.9% in [18]. The growth is 104% in assay [19] and 102% in assay [20].

Consider `CCOc1ccc(NC2=C(Cl)C(=O)c3ccccc3C2=O)cc1`, for which the growth is 39.6% in assay [1]; 101% in assay [2]; 105% in assay [3]; 95.1% in assay [4]; 97.9% in [5]; 78.6% in [6]. The growth was 62.7% in assay [7]; 97% in [8]; 94.7% in assay [9]; 108% in assay [10]; 102% in [11]; -2.3% (active) in [12]. Moreover, the growth in assay [13] was 108%; in assay [14], 80.2%; in [15], 105%; in assay [16], 94.2%; in assay [17], 94.3%; in assay [18] it was 90.9%. The growth in assay [19] was 97.6%; in assay [20] it was 68%.

With `COc1ccc(-c2nn(-c3ccc(NC(=O)Nc4ccc(Cl)c(Cl)c4)cc3)cc2-c2ccncc2)cc1Cl`, the growth was 6.03% (active) in assay [1]; 6.82% (active) in assay [2]; 47.2% in [3]; 20.7% in assay [4]; -21.1% (active) in assay [5]; -17% (active) in assay [6]. The growth in assay [7] was 0.622% (active); in assay [8] it was 15%; in [9], 2.7% (active); in assay [10], -47.7% (active); in [11] it was 28.6%; in [12], 11.6%. The growth in [13] was 16%; in [14], 0.693% (active); in [15], -55.7% (active); in assay [16], 31.1%; in assay [17], 1.08% (active); in [18] it was 15.7%. The growth in [19] is 11.9%; in [20], 6.66% (active).

Turning to `COC(=O)c1ccc2c(c1)Oc1ccc(Cl)cc1-c1cc(C)nn1-2`, the growth in assay [1] was 78.1%; in assay [2] it was 37.4%; in assay [3], 81.9%; in assay [4], 37.6%; in assay [5], 14%; in assay [6], 61.1%. Also, the growth in assay [7] is 82.3%; in assay [8], 40.5%; in [9] it was 69.5%; in assay [10], 69.6%; in assay [11], 82.3%; in assay [12], 89.5%. Also, the growth in assay [13] is 80%; in assay [14] it was 60.7%; in [15], 91.8%; in assay [16], 80.5%; in [17] it was 24.6%; in [18], 68.4%. In addition, the growth in assay [19] was 108%; in assay [20] it was 89%.

For `COc1ccc(/C(Cl)=N/N=C(\Cl)c2cc(OC)c(OC)c(OC)c2)cc1OC(C)=O`, the growth in assay [1] is 99.2%; in assay [2] it was 95.3%; in [3], 95.1%; in assay [4], 87.5%; in assay [5], 97.4%; in assay [6] it was 77.3%. For the same molecule, the growth in assay [7] is 50.2%; in [8], 86.5%; in [9] it was 102%; in assay [10], 98.9%; in [11] it was 95.3%; in assay [12] it was 97.3%. Besides, the growth is 93.6% in assay [13]; 97.8% in assay [14]; 101% in assay [15]; 95.3% in [16]; 102% in assay [17]; 93.3% in [18]. Further, the growth in assay [19] is 84.6%; in assay [20], 107%.

On to `CC(Cl)(CCl)CS(=O)(=O)c1ccc(Cl)cc1` (stereo not given), for which the growth in assay [1] was 101%; in [2], 92.6%; in assay [3] it was 100%; in assay [4] it was 94.8%; in assay [5], 107%; in assay [6], 90%. Moreover, the growth in [7] was 92.9%; in [8], 88.9%; in assay [9], 102%; in assay [10], 106%; in [11], 108%; in assay [12] it was 105%. Further, the growth is 114% in [13]; 96.5% in assay [14]; 93.1% in assay [15]; 101% in assay [16]; 100% in assay [17]; 107% in assay [18]. Also, the growth in assay [19] is 86.7%; in assay [20] it was 104%.
